# IDE exosite inh = displaces the probe from the exo-site of human IDE; purified IDE, FL-6b probe fluorescence polarization; hits give low values; z-score at 20 µM; hit rate 6.3% among 17,000; AID 1259349;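 active means z-score of -3 or lower, meaning strong loss of probe binding signal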;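 further: His-tagged human IDE residues 42-1019 made in E. coli with 30 nM FL-6b probe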
# Target sequence (P14735 42-1019 limits assumed): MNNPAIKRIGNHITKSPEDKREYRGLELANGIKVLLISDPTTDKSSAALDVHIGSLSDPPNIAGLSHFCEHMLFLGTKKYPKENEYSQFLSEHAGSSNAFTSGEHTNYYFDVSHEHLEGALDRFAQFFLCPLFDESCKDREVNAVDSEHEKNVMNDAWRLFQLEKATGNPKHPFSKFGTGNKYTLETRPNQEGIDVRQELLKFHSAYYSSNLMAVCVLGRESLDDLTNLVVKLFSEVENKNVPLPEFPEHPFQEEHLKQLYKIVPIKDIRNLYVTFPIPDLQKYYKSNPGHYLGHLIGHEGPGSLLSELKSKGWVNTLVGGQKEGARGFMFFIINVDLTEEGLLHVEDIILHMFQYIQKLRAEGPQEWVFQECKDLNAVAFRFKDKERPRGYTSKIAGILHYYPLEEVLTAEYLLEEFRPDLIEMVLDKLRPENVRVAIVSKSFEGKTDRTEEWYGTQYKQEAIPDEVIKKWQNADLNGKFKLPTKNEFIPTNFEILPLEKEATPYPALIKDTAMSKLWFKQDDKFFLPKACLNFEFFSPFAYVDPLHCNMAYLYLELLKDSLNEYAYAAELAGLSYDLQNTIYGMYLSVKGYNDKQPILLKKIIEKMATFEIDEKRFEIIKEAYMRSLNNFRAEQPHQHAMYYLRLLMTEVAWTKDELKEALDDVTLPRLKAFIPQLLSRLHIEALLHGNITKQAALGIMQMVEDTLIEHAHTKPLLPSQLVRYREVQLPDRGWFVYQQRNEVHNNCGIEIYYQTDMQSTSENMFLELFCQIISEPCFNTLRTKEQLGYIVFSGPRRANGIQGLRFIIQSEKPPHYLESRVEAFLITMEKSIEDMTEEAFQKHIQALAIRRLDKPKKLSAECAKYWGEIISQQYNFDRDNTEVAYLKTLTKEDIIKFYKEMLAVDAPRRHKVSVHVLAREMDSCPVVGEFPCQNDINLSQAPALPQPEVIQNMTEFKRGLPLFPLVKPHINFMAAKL
# * marks the source's active call; other numbers are inactive results. The sample as a whole holds a higher share of hits than the screen did.
SMILES,IDE exosite inh
CC(C)CC#Cc1ccc([C@H]2[C@H](CO)N3C(=O)CN(S(=O)(=O)c4ccccc4)C[C@@H]23)cc1,1.8
O=C(Nc1ccccc1)N1CCCCN2[C@H](C1)[C@@H](c1ccc(C#Cc3ccccc3)cc1)[C@@H]2CO,0.19
CCCC#Cc1ccc([C@@H]2[C@@H](CO)N3CCCCN(C(=O)NC4CCCC4)C[C@H]23)cc1,-4.9*
C[C@H]1CN([C@@H](C)CO)S(=O)(=O)c2ccc(-c3ccncc3)cc2O[C@@H]1CN(C)S(C)(=O)=O,1.2
O=C(c1cnccn1)N1CC(=O)N2[C@H](CO)[C@H](c3ccc(C#CCc4ccccc4)cc3)[C@H]2C1,-1.3
CO[C@H](CN(C)Cc1ccc2c(c1)OCO2)[C@@H](C)CN(C(=O)c1ccccc1)[C@@H](C)CO,0.96
OC[C@H]1[C@H]2c3ccccc3NC[C@H]2N1CC1CCOCC1,2.4
CC(=O)N1CCCCN2[C@H](CO)[C@H](c3ccc(-c4cccc(C)c4)cc3)[C@@H]2C1,3.6
CC(=O)NC[C@@H]1[C@@H](c2ccc(-c3cccnc3)cc2)[C@@H](CO)N1C(=O)C1CC1,0.33
Cc1cccc(-c2ccc([C@H]3[C@@H](CO)N4C(=O)CN(C(=O)c5ccc6c(c5)OCO6)C[C@@H]34)cc2)c1,-3.1*
O=C(Cc1ccncc1)N1CC(=O)N2[C@@H](CO)[C@H](c3ccc(C4=CCCC4)cc3)[C@@H]2C1,3
O=C(C1CCOCC1)N1CC(=O)N2[C@H](C1)[C@@H](c1ccc(-c3ccccc3F)cc1)[C@@H]2CO,-9*
O=C(C1CCOCC1)N1CC(=O)N2[C@@H](CO)[C@@H](c3ccc(C#Cc4cccc(F)c4)cc3)[C@@H]2C1,-4.8*
CC(C)CC#Cc1ccc([C@H]2[C@H](CO)N3CCCCN(C(=O)NC4CCCC4)C[C@@H]23)cc1,-1.4
Cc1cccc(-c2ccc([C@H]3[C@H]4CN(C(=O)c5ccccc5)CC(=O)N4[C@H]3CO)cc2)c1,-0.72
CO[C@@H]1CN(C)C(=O)c2cc(NC(=O)CC(F)(F)F)ccc2OC[C@H](C)N(CC2CC2)C[C@@H]1C,0.33
CCCC#Cc1ccc([C@@H]2[C@H]3CN(C(=O)CN4CCOCC4)CC(=O)N3[C@H]2CO)cc1,4.2
C[C@@H](O)C#Cc1ccc([C@H]2[C@H](CO)N3CCCCN(C(=O)c4ccncc4)C[C@@H]23)cc1,4.6
N#C[C@H]1[C@@H](c2ccccc2)[C@@H](CO)N1S(=O)(=O)c1ccc(F)cc1,5
CN(C)CC(=O)N1CCCCN2[C@H](CO)[C@@H](c3ccc(/C=C/c4ccccc4)cc3)[C@@H]2C1,-12*
O=C(Nc1ccc(F)cc1)N1CC(=O)N2[C@@H](CO)[C@H](c3ccc(-c4ccccc4)cc3)[C@@H]2C1,0.29
CC(=O)N1CCCCN2[C@@H](CO)[C@@H](c3ccc(-c4ccc(C)cc4)cc3)[C@@H]2C1,1.1
CCC(=O)N(C)C[C@@H]1[C@@H](c2ccc(C3=CCCCC3)cc2)[C@H](CO)N1C(C)=O,3.6
CCS(=O)(=O)N1CC(=O)N2[C@H](C1)[C@@H](c1ccc(C#CC3CCCCC3)cc1)[C@@H]2CO,-0.99
O=C(c1cccnc1)N1CC(=O)N2[C@H](C1)[C@@H](c1ccc(-c3ccc(F)cc3)cc1)[C@@H]2CO,-1.9
SMILES,IDE exosite inh
COc1ccc(-c2ccc([C@H]3[C@@H](CO)N4C(=O)CNC[C@@H]34)cc2)cc1,2.6
COc1ccc2c3c([nH]c2c1)[C@@H](CO)N(C(C)=O)CC31CN(Cc2ccccc2Cl)C1,0.76
COc1ccc(NC(=O)N2CCCCN3[C@H](C2)[C@@H](c2ccc(-c4ccccc4C)cc2)[C@@H]3CO)cc1,-4.1*
Cc1ccc(S(=O)(=O)Nc2ccc3c(c2)CC(=O)N([C@H](C)CO)C[C@H](C)[C@@H](CN(C)S(=O)(=O)c2ccccc2)O3)cc1,1.6
Cc1ccccc1-c1ccc(C2[C@@H]3CN(C(=O)Nc4cccc(F)c4)C[C@H]2N3)cc1 (stereo not given in full),-6.4*
O=C(Nc1cccc(F)c1)N1C[C@@H]2N[C@H](C1)C2c1ccc(-c2ccccc2F)cc1 (stereo not given in full),-0.69
CC(=O)N1CCCCN2[C@H](CO)[C@@H](c3ccc(-c4cccc(C)c4)cc3)[C@@H]2C1,-3.5*
CCN(C[C@H]1N[C@H](CO)[C@@H]1c1ccc(-c2cccc(C#N)c2)cc1)C(C)=O,4.3
CN1C(=O)c2cc(NC(=O)C3CCOCC3)ccc2OC[C@H]2O[C@H](CC(=O)NCC3CCCCC3)CC[C@H]21,-1
C[C@H](O)C#Cc1ccc([C@@H]2[C@@H](CO)N3CCCCN(C(=O)c4ccncc4)C[C@H]23)cc1,2.4
OC[C@@H]1[C@@H](c2ccc(-c3ccccc3F)cc2)[C@@H]2CN(Cc3ccncc3)CCCCN12,-1.5
CN(C)CC#Cc1ccc([C@@H]2[C@H](CO)N3CCCCN(C(=O)CN(C)C)C[C@@H]23)cc1,4
CCC(=O)N1CC(=O)N2[C@@H](CO)[C@@H](c3ccc(-c4ccccc4F)cc3)[C@@H]2C1,-5.6*
COCC(=O)NC[C@H]1N[C@H](CO)[C@H]1c1ccc(-c2ccccc2F)cc1,-3.3*
CN(C)CC#Cc1ccc([C@@H]2[C@@H](CO)N3C(=O)CN(C(=O)Cc4ccccc4)C[C@H]23)cc1,1.7
CCCC#Cc1ccc([C@@H]2[C@@H](CO)N3C(=O)CN(C(=O)NCCC)C[C@@H]23)cc1,1.7
COc1cccc(C#Cc2ccc([C@@H]3[C@@H](CO)N4C(=O)CN(C(=O)c5ccncc5)C[C@H]34)cc2)c1,-1.5
Cc1ccc(-c2ccc([C@@H]3[C@H]4CN(C(=O)c5ccncc5)CC(=O)N4[C@H]3CO)cc2)cc1,-4.4*
COc1cccc(CNC(=O)[C@H]2[C@H](CO)[C@H]3Cn4c(ccc(C5=CCCC5)c4=O)[C@@H]2N3)c1,0.59
N#C[C@@H]1[C@H](c2ccccc2)[C@@H](CO)N1C(=O)Cc1ccccn1,3.1
COc1ccccc1NC(=O)N1CCCCN2[C@@H](CO)[C@@H](c3ccc(-c4cccc(C)c4)cc3)[C@@H]2C1,-2.2
COc1ccc2c3c(n(C)c2c1)[C@H](CO)N(Cc1ccccc1OC)CC31CN(C)C1,-1.3
CC(C)[C@@H]1COCn2nncc2CC[C@H](C)C(=O)N1,-0.75
C[C@H](CO)N1C[C@H](C)[C@@H](CN(C)Cc2ccc(C(=O)Nc3ccccc3N)cc2)OCc2cnnn2CCCC1=O,1.5
COC(=O)C[C@H]1C[C@@H]2c3cc(NC(=O)c4ccc5c(c4)OCO5)ccc3O[C@@H]2[C@H](CO)O1,-0.24
SMILES,IDE exosite inh
CC(=O)N1CCCCN2[C@H](CO)[C@@H](c3ccc(-c4ccc(C)cc4)cc3)[C@@H]2C1,1.5
CN(C)C(=O)c1cccc(-c2ccccc2[C@H]2[C@@H](C#N)N(C(=O)C3CC3)[C@@H]2CO)c1,-0.92
CCCC#Cc1ccc([C@@H]2[C@@H](CO)N3C(=O)CN(C(=O)Cc4cccnc4)C[C@@H]23)cc1,-1.6
CC(=O)NC[C@H]1[C@@H](c2ccc(C3=CCCC3)cc2)[C@@H](CO)N1C(=O)CN(C)C,0.22
CCC(=O)N1CC2(C1)[C@@H](c1ccc(-c3cccc(C)c3)cc1)[C@H](CO)N2S(C)(=O)=O,-0.92
O=C(C[C@@H]1CC[C@@H]2NC[C@H](O)COC[C@H]2O1)NCCN1CCCCC1,-0.24

# Source: PubChem BioAssay (Broad Institute)
